# Results as given in PubChem BioAssay (EPA / NIEHS).
# The source made the active and inactive calls. How the source made its calls: active means hit-call score of the fitted dose curve at least 0.9, where 1 is the maximum; inactive means score below 0.9.
# Read-out: BCL2L11 (gene 10018)
# Experiment: LTEA_HepaRG_BCL2L11: Life Technologies and Expression Analysis (LTEA) Assay for Bcl-2 (BCL2L11) gene using HepaRG (AID 2283473)
# Conditions: mRNA level, 48 h; actives raise or lower the signal
# How it was run: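 BCL2L11 transcript levels are measured by Fluidigm qRT-PCR, normalized to three housekeeping genes. HepaRG cultures were plated 48 h, then treated 48 h with test chemical (top 100 uM, half-log, 0.5% DMSO vehicle); curves were fitted bidirectionally against DMSO.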
SMILES,outcome,AC50
CCn1nc(Cc2ccccc2)cc1C1CCN(C[C@H]2C[C@H](N(C)[C@@H](C(=O)O)C(C)C)C[C@@H]2c2cccc(F)c2)CC1,inactive,–
O=c1n(CC2CO2)c(=O)n(CC2CO2)c(=O)n1CC1CO1 (stereo not drawn),inactive,–
O=C(O)CCN(C1(C(=O)NO)CCCC1)S(=O)(=O)c1ccc(Oc2ccc(F)cc2)cc1,inactive,–
CCNc1ccccc1,inactive,–
Cc1c(-c2cccnc2)c2ccccc2n1CCCCC(=O)O,inactive,–
CC1=CC(=O)CC(C)(C)C1,inactive,–
O=C(O)c1cc(N=Nc2ccc(S(=O)(=O)Nc3ccccn3)cc2)ccc1O,inactive,–
CC(=O)OC[C@H]1O[C@@](COC(C)=O)(O[C@H]2O[C@H](COC(C)=O)[C@@H](OC(C)=O)[C@H](OC(C)=O)[C@H]2OC(C)=O)[C@@H](OC(C)=O)[C@@H]1OC(C)=O,inactive,–
CC(C)CC(C)(O)C#CC(C)(O)CC(C)C (stereo not drawn),inactive,–
CC(C)(O)c1coc(S(=O)(=O)NC(=O)Nc2c3c(cc4c2CCC4)CCC3)c1,inactive,–
CC(C)CCCCCCCOC(=O)CCCCC(=O)OCCCCCCCC(C)C,inactive,–
CCOc1cccc(-n2cc(C(=O)N3CCN(c4cc(C(=O)O)c5ccccc5c4)CC3)nc2-c2ccc(C)cc2)c1,–,87.8 µM (active)
COc1ccc2sc(C(=O)Nc3nnn[nH]3)c(OC(C)C)c2c1,–,31.1 µM (active)
Clc1nc(Cl)c(Cl)c(Cl)c1Cl,inactive,–
COC(=O)CC(=O)OC,inactive,–
O=c1[nH]c2ccc(S(=O)CCN3CCC(Cc4ccc(F)cc4)CC3)cc2o1 (stereo not drawn),inactive,–
COc1ccc(-n2nc(C(F)F)cc2-c2ccc(S(C)=O)cc2)cc1 (stereo not drawn),inactive,–
Nc1nc2ncc(CNc3ccc(C(=O)N[C@@H](CCC(=O)O)C(=O)O)cc3)nc2c(=O)[nH]1,inactive,–
CC(C)=CCCC(C)=CC=O,inactive,–
COc1ccc(/C=C/S(=O)(=O)NC(=O)c2ccc(C)cc2Cl)cc1,inactive,–
C1=CCCC=CCCC=CCC1,inactive,–
Nc1cccc(N)c1,inactive,–
CN(C)c1ccc(Cc2ccc(N(C)C)cc2)cc1,inactive,–
On1ccccc1=S,inactive,–
O=C1OC(=O)C2C3C=CC(C3)C12 (stereo not drawn),inactive,–
C=CC(=C)CCC=C(C)C,inactive,–
Cn1c(=O)c2c(ncn2C)n(C)c1=O,inactive,–
O=C(OC[C@H]1O[C@@H](OC(=O)c2cc(O)c(O)c(OC(=O)c3cc(O)c(O)c(O)c3)c2)[C@H](OC(=O)c2cc(O)c(O)c(OC(=O)c3cc(O)c(O)c(O)c3)c2)[C@@H](OC(=O)c2cc(O)c(O)c(OC(=O)c3cc(O)c(O)c(O)c3)c2)[C@@H]1OC(=O)c1cc(O)c(O)c(OC(=O)c2cc(O)c(O)c(O)c2)c1)c1cc(O)c(O)c(OC(=O)c2cc(O)c(O)c(O)c2)c1,–,15.2 µM (active)
